Results filed as inconclusive are left out. The source made the active and inactive calls. Calls come from the whole dose curve; as a rule, active = well fitted curve in the direction sought with a large enough effect; inconclusive = small, poorly fitted or top-dose-only effect, or another doubt; inactive = no such curve, though single readings can be large; an effect the other way counts as inactive or inconclusive.
biological target: Calcium and integrin-binding protein 1 (Homo sapiens) (UniProt Q99828); assay: Primary qHTS for Identification of Calcium Integrin Binding Protein 1 (CIB1) Competitor (AID 1508620); conditions: CIB1-GST / FITC-alphaIIb peptide fluorescence polarization; series mostly up to 57.7 µM; activity change, negative = inhibition: at the top concentration;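 for activity change, negative = inhibition: GST tagged CIB1 binding a fluorescein labelled alphaIIb integrin peptide tracer; top concentration of the series differs between compounds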
Sequence (Q99828 whole entry, looked up): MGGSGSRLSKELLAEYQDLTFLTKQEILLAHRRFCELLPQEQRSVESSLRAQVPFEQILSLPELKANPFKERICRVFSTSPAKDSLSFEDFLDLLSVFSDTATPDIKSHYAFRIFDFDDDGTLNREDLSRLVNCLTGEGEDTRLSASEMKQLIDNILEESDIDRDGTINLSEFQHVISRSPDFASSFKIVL
Summary of the method: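 CIB1-GST (1 uM final) and compound incubated 15 min at room temperature before adding FITC-alphaIIb peptide tracer (100 nM final). Competition for binding read by fluorescence polarization (ex 480, em 540) after another 15 min at room temperature.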
% is set by controls: 0 for no effect and ±100 for the full control effect; potency is the fitted concentration of half-maximal effect.

Row | Structure (SMILES) | activity change, negative = inhibition | Potency
1 | CC(C)(F)C[C@H](N[C@@H](c1ccc(-c2ccc(S(C)(=O)=O)cc2)cc1)C(F)(F)F)C(=O)NC1(C#N)CC1 | -0.678% (inactive) | 
2 | N#Cc1c(N(CC(=O)O)CC(=O)O)sc(C(=O)O)c1CC(=O)O | 1.72% (inactive) | 
3 | O=C(CC12CC3CC(CC(C3)C1)C2)Nc1cccc2nc(NCCNCCO)ccc12 |  | inactive
4 | CCn1c(-c2nonc2N)nc2cncc(CNC3CCNCC3)c21 |  | inactive
5 | CC[C@@H]([C@H](C)O)n1ncn(-c2ccc(N3CCN(c4ccc(OCC5CO[C@@](Cn6cncn6)(c6ccc(F)cc6F)C5)cc4)CC3)cc2)c1=O (some centres not stated) | -0.202% (inactive) | 
6 | O=C(O)Cc1cccc(OCCCN(Cc2cccc(C(F)(F)F)c2Cl)CC(c2ccccc2)c2ccccc2)c1 | -3.15% (inactive) | 
7 | Cc1cccc(-c2[nH]c(C(C)(C)C)nc2-c2ccc3c(c2)OCO3)n1 | -2.88% (inactive) | 
8 | CNC(=O)c1cc(Oc2ccc(NC(=O)Nc3ccc(Cl)c(C(F)(F)F)c3)c(F)c2)ccn1 |  | inactive
9 | Cc1cc2nc3c(=O)[nH]c(=O)nc-3n(CC(O)C(O)C(O)CO)c2cc1C (configuration not stated) |  | 6.81 µM (active)
10 | CCOC(=O)c1c(CSc2ccccc2)n(C)c2cc(Br)c(O)c(CN(C)C)c12 | -0.245% (inactive) | 
11 | CN1CCN(c2ncc(-c3cc(Cl)cc(Cl)c3Cl)c(N)n2)CC1 | -12.6% (inactive) | 
12 | Nc1[nH]nc2nnc(-c3c(-c4ccccc4)nn4ccccc34)cc12 |  | inactive
13 | COc1cc2nccc(Oc3ccc(NC(=O)Nc4cc(C)on4)c(Cl)c3)c2cc1OC |  | inactive
14 | NC[C@H]1O[C@H](O[C@@H]2[C@@H](O)[C@@H](O[C@H]3O[C@H](CO)[C@@H](O)[C@H](N)[C@@H]3O)[C@H](N)C[C@@H]2N)[C@H](O)[C@@H](O)[C@H]1O | -2.83% (inactive) | 
15 | N#Cc1ccc(Oc2ccc3c(c2)COB3O)cc1 |  | inactive
16 | O=C(O)CCC=CCC[C@@H]1[C@H](N2CCCCC2)[C@@H](O)C[C@@H]1OCc1ccc(-c2ccccc2)cc1 | -2.23% (inactive) | 
17 | CN(C(Cc1ccc(OS(=O)(=O)c2cccc3cnccc23)cc1)C(=O)N1CCN(c2ccccc2)CC1)S(=O)(=O)c1cccc2cnccc12 (configuration not stated) | 1.65% (inactive) | 
18 | Cc1cc(-c2ncc(CC(=O)Nc3ccc(-c4cnccn4)cn3)cc2C)ccn1 |  | inactive

Row | Structure (SMILES) | activity change, negative = inhibition | Potency
19 | CNC(=O)c1c(-c2ccc(F)cc2)oc2cc(N(CCO)S(C)(=O)=O)c(C3CC3)cc12 |  | inactive
20 | Cc1cc(NC(=O)Nc2ccc(N(C)C)cc2)c2cc(F)cc(F)c2n1 | -7.42% (inactive) | 
21 | Cc1cnc(-c2cc(N3CCN(C(=O)CCS(C)(=O)=O)CC3)ncc2Cl)c(C)c1 |  | inactive
22 | COc1ccc2nc3cc(Cl)ccc3c(Nc3cc(CN4CCCC4)c(O)c(CN4CCCC4)c3)c2n1 | -3.62% (inactive) | 
23 | CC1=C(C(=O)Nc2cc3cn[nH]c3cc2F)C(c2ccc(C(F)(F)F)cc2)CC(=O)N1 (configuration not stated) |  | inactive
24 | Cn1c(=O)c(Oc2ccc(F)cc2F)cc2cnc(NC3CCOCC3)nc21 | 0.709% (inactive) | 
25 | Cc1cccc(Nc2nc(N[C@@H]3CCCC[C@H]3N)ncc2C(N)=O)c1 | -2.14% (inactive) | 
26 | CCCC1OC2C[C@@H]3[C@H]4CCC5=CC(=O)C=C[C@]5(C)[C@H]4C(O)C[C@]3(C)[C@]2(C(=O)CO)O1 (some centres not stated) | -3.03% (inactive) | 
27 | CN1CC(=O)NC1=NC(=O)Nc1cccc(Cl)c1 | 0.915% (inactive) | 
28 | CCCCCCCCCCCCCCCC(=O)O[C@H]1[C@@H](O)[C@@H](O)[C@@H]([C@H](NC(=O)[C@@H]2C[C@@H](CCC)CN2C)[C@H](C)Cl)O[C@@H]1SC | 0.283% (inactive) | 
29 | O=C(O)CCNc1cc(N2CCc3ccccc3CC2)nc(-c2ccccn2)n1 | -18.2% [at 114 µM] (inactive) | 
30 | COc1ccc2c(c1)c(C1=C(c3c[nH]c4ccccc34)C(=O)NC1=O)cn2CCCN(C)C | -17.4% (inactive) | 
31 | CC(C)C[C@@H](N)[C@H](O)C(=O)N[C@H](C(=O)N[C@H](C(=O)N[C@@H](CC(=O)O)C(=O)O)C(C)C)C(C)C | -0.109% (inactive) | 
32 | CN[C@@H]1CN(c2ccc3c(=O)c(C(=O)O)cn(-c4nccs4)c3n2)C[C@@H]1OC | -2.96% [at 30.2 µM] (inactive) | 
33 | CC1CNc2c(cccc2S(=O)(=O)N[C@@H](CCCN=C(N)N)C(=O)N2CC[C@@H](C)C[C@@H]2C(=O)O)C1 (some centres not stated) | -3.18% (inactive) | 
34 | CCCCC(F)(F)[C@@]1(O)CC[C@H]2[C@H](CC(=O)[C@@H]2CCCCCCC(=O)O)O1 |  | inactive
35 | CS(=O)(=O)c1ccc(C2=C(c3ccccc3)C(=O)OC2)cc1 |  | inactive
36 | O=C(O)c1nc(=O)[nH]c(=O)[nH]1 | 1.53% [at 30.2 µM] (inactive) | 

tested on: not listed separately; assay: Primary qHTS for small molecule stabilizers of the endoplasmic reticulum resident proteome: Secreted ER Calcium Modulated Protein (SERCaMP) assay (AID 1508630); conditions: SH-SY5Y GLuc-SERCaMP (Gaussia luciferase released on ER calcium loss) secretion, thapsigargin, luminescence; series mostly up to 38.4 µM; activity change, negative = inhibition: at the top concentration
Summary of the method: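 The SH-SY5Y reporter protocol was run at 3 concentrations up to 38.3 uM (primary) or 11 concentrations (follow-up): 16 h compound, 100 nM thapsigargin for 4 h, then extracellular luciferase luminescence.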

Row | Structure (SMILES) | activity change, negative = inhibition | Potency
37 | CC(C)(F)C[C@H](N[C@@H](c1ccc(-c2ccc(S(C)(=O)=O)cc2)cc1)C(F)(F)F)C(=O)NC1(C#N)CC1 | -4.4% (inactive) | 
38 | O=C(CC12CC3CC(CC(C3)C1)C2)Nc1cccc2nc(NCCNCCO)ccc12 | 66.3% (inactive) | 
39 | CCn1c(-c2nonc2N)nc2cncc(CNC3CCNCC3)c21 | 56.1% (inactive) | 
40 | CC[C@@H]([C@H](C)O)n1ncn(-c2ccc(N3CCN(c4ccc(OCC5CO[C@@](Cn6cncn6)(c6ccc(F)cc6F)C5)cc4)CC3)cc2)c1=O (some centres not stated) | 38.3% (inactive) | 
41 | O=C(O)Cc1cccc(OCCCN(Cc2cccc(C(F)(F)F)c2Cl)CC(c2ccccc2)c2ccccc2)c1 |  | inactive
42 | CNC(=O)c1cc(Oc2ccc(NC(=O)Nc3ccc(Cl)c(C(F)(F)F)c3)c(F)c2)ccn1 | 252% (inactive) | 
43 | CCOC(=O)c1c(CSc2ccccc2)n(C)c2cc(Br)c(O)c(CN(C)C)c12 | -28.6% (inactive) | 
44 | CN1CCN(c2ncc(-c3cc(Cl)cc(Cl)c3Cl)c(N)n2)CC1 | 27.6% (inactive) | 
45 | Nc1[nH]nc2nnc(-c3c(-c4ccccc4)nn4ccccc34)cc12 | 68.8% (inactive) | 
46 | COc1cc2nccc(Oc3ccc(NC(=O)Nc4cc(C)on4)c(Cl)c3)c2cc1OC | 33.8% (inactive) | 
47 | N#Cc1ccc(Oc2ccc3c(c2)COB3O)cc1 | 0% (inactive) | 
48 | O=C(O)CCC=CCC[C@@H]1[C@H](N2CCCCC2)[C@@H](O)C[C@@H]1OCc1ccc(-c2ccccc2)cc1 | 208% (inactive) | 
49 | CN(C(Cc1ccc(OS(=O)(=O)c2cccc3cnccc23)cc1)C(=O)N1CCN(c2ccccc2)CC1)S(=O)(=O)c1cccc2cnccc12 (configuration not stated) |  | 11.9 µM (active)
50 | Cc1cc(-c2ncc(CC(=O)Nc3ccc(-c4cnccn4)cn3)cc2C)ccn1 | 0% (inactive) | 
51 | CNC(=O)c1c(-c2ccc(F)cc2)oc2cc(N(CCO)S(C)(=O)=O)c(C3CC3)cc12 | 0% (inactive) | 
52 | Cc1cnc(-c2cc(N3CCN(C(=O)CCS(C)(=O)=O)CC3)ncc2Cl)c(C)c1 | 21.9% (inactive) | 
53 | COc1ccc2nc3cc(Cl)ccc3c(Nc3cc(CN4CCCC4)c(O)c(CN4CCCC4)c3)c2n1 | 2.31% (inactive) | 
54 | Cn1c(=O)c(Oc2ccc(F)cc2F)cc2cnc(NC3CCOCC3)nc21 | 0% (inactive) | 
55 | Cc1cccc(Nc2nc(N[C@@H]3CCCC[C@H]3N)ncc2C(N)=O)c1 | 3.52% (inactive) | 
56 | CCCC1OC2C[C@@H]3[C@H]4CCC5=CC(=O)C=C[C@]5(C)[C@H]4C(O)C[C@]3(C)[C@]2(C(=O)CO)O1 (some centres not stated) | -4.44% (inactive) | 
57 | CCCCCCCCCCCCCCCC(=O)O[C@H]1[C@@H](O)[C@@H](O)[C@@H]([C@H](NC(=O)[C@@H]2C[C@@H](CCC)CN2C)[C@H](C)Cl)O[C@@H]1SC | 148% (inactive) | 
58 | CC(C)C[C@@H](N)[C@H](O)C(=O)N[C@H](C(=O)N[C@H](C(=O)N[C@@H](CC(=O)O)C(=O)O)C(C)C)C(C)C | 76.8% (inactive) | 
59 | CN[C@@H]1CN(c2ccc3c(=O)c(C(=O)O)cn(-c4nccs4)c3n2)C[C@@H]1OC | 43.6% [at 21.6 µM] (inactive) | 
60 | CC1CNc2c(cccc2S(=O)(=O)N[C@@H](CCCN=C(N)N)C(=O)N2CC[C@@H](C)C[C@@H]2C(=O)O)C1 (some centres not stated) | 245% (inactive) | 
61 | CS(=O)(=O)c1ccc(C2=C(c3ccccc3)C(=O)OC2)cc1 | 12.8% (inactive) | 
62 | O=C(O)c1nc(=O)[nH]c(=O)[nH]1 | 9.88% [at 21.6 µM] (inactive) | 

— PubChem BioAssay (NCATS)
